According to PubChem BioAssay (NCATS):
Records with an inconclusive call do not appear. Active and inactive are the calls of the source. Calls follow the shape of the dose curve; as a rule, active = well fitted curve in the direction sought with a large enough effect; inconclusive = small, poorly fitted or top-dose-only effect, or another doubt; inactive = no such curve, though single readings can be large; an effect the other way counts as inactive or inconclusive.

Assays:
[1] = MultiTox-Fluor Cytotoxicity Assay - LYMP1-001 - Dead Cells (AID 946)
How it was run: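 In this qHTS, 15 uM tetraoctylammonium bromide defined 100% and DMSO defined basal activity. Lymphoblastoid cells (LYMP1-001, 2500 per well) received compound for 16 hr at 37 C before a fluorogenic dead-cell substrate readout at 485/520 nm.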

[2] = MultiTox-Fluor Cytotoxicity Assay - LYMP1-001 - Live Cells (AID 947)
[3] = Cell Viability - LYMP1-002 - Assay at 16 hr (AID 948)
How it was run: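 LYMP1-002 human lymphoblastoid cells, 2500/well, were treated with compounds for 16 hr at 37 C in complete medium. Viability was read as intracellular ATP by CellTiter-Glo luminescence, and AC50 was derived from a Hill fit to concentration-response data.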

[4] = MultiTox-Fluor Cytotoxicity Assay - LYMP1-002 - Dead Cells (AID 960); also: nearly all actives have a fitted effect of over 60% in size
How it was run: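 Human lymphoblastoid cells (LYMP1-002), 2500/well in complete medium, were exposed to compounds for 16 hr at 37 C. Dead-cell protease activity was read as bis-AAF-R110 fluorescence (Ex/Em 485/520), normalized to DMSO and 15 uM tetraoctylammonium bromide; AC50 from Hill fits.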

[5] = MultiTox-Fluor Cytotoxicity Assay - LYMP1-003 - Dead Cells (AID 961); also: nearly all actives have a fitted effect of over 70% in size
How it was run: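 Acute toxicity is scored as increased dead-cell protease activity in human lymphoblastoid LYMP1-003 cells after 16 h compound exposure in complete culture medium. Activity is normalized to DMSO basal and 15 uM tetraoctylammonium bromide as full response.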

[6] = MultiTox-Fluor Cytotoxicity Assay - LYMP1-003 - Live Cells (AID 962);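 also: cytotoxic hits lower the live-cell protease signal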
How it was run: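 LYMP1-003 human lymphoblastoid cells (2500/well) in complete medium were preincubated 5 hr at 37 C, then exposed to compounds for 16 hr at 37 C. Live-cell protease cleavage of GF-AFC read by fluorescence (Ex/Em 405/510); AC50 from Hill fits.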

[7] = Cell Viability - LYMP1-003 - Assay at 24 hr (AID 963)
How it was run: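 Human lymphoblastoid LYMP1-003 cells (2500/well) were rested 5 hr at 37 C, then exposed to compounds in complete medium for 24 hr at 37 C. Cellular ATP was quantified by CellTiter-Glo luminescence, and AC50 values came from Hill fits of concentration-response data.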

[8] = Cell Viability - LYMP1-003 - Assay at 40 hr (AID 964); also: series mostly up to about 92 µM; nearly all actives have a fitted effect of over 60% in size
How it was run: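 Human lymphoblastoid LYMP1-003 cells, 2500/well in complete medium, rested 5 hr at 37 C, then exposed to compounds for 40 hr at 37 C. Viability read as intracellular ATP by CellTiter-Glo luminescence; AC50 from Hill fits of concentration-response data.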

[9] = Cell Viability - LYMP2-003 (AID 965);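 also: cells exposed to compounds for 24 h before reading; nearly all actives have a fitted effect of over 50% in size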
How it was run: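 Human lymphoblastoid LYMP2-003 cells, 2500/well, exposed to compounds for 24 h at 37 C in complete medium. Viability read as intracellular ATP by CellTiter-Glo luminescence; AC50 from Hill-equation fits of qHTS concentration-response data.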

[10] = Cell Viability - LYMP2-004 (AID 966); also: nearly all actives have a fitted effect of over 65% in size
How it was run: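 Human lymphoblastoid cells (2500/well) in complete medium were treated with compounds for 24 hr at 37 C, then intracellular ATP was measured by CellTiter-Glo luminescence. AC50 values came from Hill-equation fits of concentration-response data.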

[11] = Cell Viability - LYMP2-005 (AID 967); also: series mostly up to about 92 µM
How it was run: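 Human lymphoblastoid LYMP2-005 cells, 2,500 per well in complete medium, rested 5 h at 37C then compound-treated 24 h at 37C. Intracellular ATP read by CellTiter-Glo luminescence after 30 min at room temperature; AC50 from Hill-equation fits of concentration-response data.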

[12] = Cell Viability - LYMP2-009 (AID 968); also: series mostly up to about 92 µM; nearly all actives have a fitted effect of over 55% in size
[13] = Cell Viability - LYMP2-011 (AID 969); also: nearly all actives have a fitted effect of over 60% in size
How it was run: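 Human lymphoblastoid cells (2500/well) were plated in complete medium, preincubated 5 hr at 37 C, then exposed to compounds for 24 hr at 37 C. Intracellular ATP was read by CellTiter-Glo luminescence, and AC50 came from Hill-equation concentration-response fits.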

[14] = Cell Viability - LYMP2-013 (AID 970); also: series mostly up to about 92 µM; nearly all actives have a fitted effect of over 55% in size
How it was run: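 Human lymphoblastoid cells, 2500/well, were preincubated 5 hr at 37 C, then treated with compounds for 24 hr at 37 C in complete medium. Intracellular ATP was read by CellTiter-Glo luminescence; AC50 from Hill-equation fits of concentration-response data.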

[15] = Cell Viability - LYMP2-015 (AID 971); also: nearly all actives have a fitted effect of over 55% in size
How it was run: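 Human lymphoblastoid cells (2500/well) in complete medium were preincubated 5 hr at 37 C, then compound-treated 24 hr at 37 C. Intracellular ATP was read by CellTiter-Glo luminescence after 30 min at room temperature; AC50 came from Hill-equation concentration-response fits.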

[16] = Cell Viability - LYMP2-017 (AID 972); also: series mostly up to about 92 µM; nearly all actives have a fitted effect of over 55% in size
How it was run: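 Human lymphoblastoid cells (2500/well) were seeded in complete medium, held 5 hr at 37 C, then exposed to compounds for 24 hr at 37 C. Intracellular ATP was read by CellTiter-Glo luminescence after 30 min at room temperature, with AC50 values from Hill-equation fits.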

[17] = Cell Viability - LYMP2-019 (AID 973); also: nearly all actives have a fitted effect of over 55% in size
How it was run: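 Human lymphoblastoid cells were seeded at 2500 cells/well, preincubated 5 hr at 37 C, then exposed to compounds for 24 hr at 37 C in complete medium. Intracellular ATP was measured by CellTiter-Glo luminescence; AC50 from Hill fits.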

[18] = Cell Viability - LYMP2-021 (AID 974)
How it was run: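 Human lymphoblastoid cells (2500/well) were preincubated 5 hr at 37 C, then exposed to compounds for 24 hr at 37 C in complete medium. Intracellular ATP was read by CellTiter-Glo luminescence; AC50 came from Hill-equation fits of concentration-response data.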

[19] = Cell Viability - LYMP2-023 (AID 975)
How it was run: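 Human lymphoblastoid cells (2500/well) were preincubated 5 hr at 37 C, then exposed to compounds for 24 hr at 37 C in complete medium. Cellular ATP was read by CellTiter-Glo luminescence, and AC50 came from Hill-equation fits.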

[20] = MultiTox-Fluor Cytotoxicity Assay - LYMP1-002 - Live Cells (AID 955)
How it was run: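 Human lymphoblastoid LYMP1-002 cells, 2500/well in complete medium, rested 5 hr at 37 C, then exposed to compounds for 16 hr at 37 C. Live-cell protease cleavage of GF-AFC read by fluorescence (Ex/Em 405/510) after 60 min at room temperature; AC50 from Hill fits.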

Measured: Potency

O=C(Cl)c1c(Cl)cccc1Cl
inactive: [1] | [2] | [3] | [4] | [5] | [6] | [7] | [8] | [9] | [10] | [11] | [12] | [13] | [14] | [15] | [16] | [17] | [18] | [19]

CO[Si](CCCNCCC[Si](OC)(OC)OC)(OC)OC
inactive: [1] | [2] | [3] | [20] | [5] | [6] | [7] | [8] | [9] | [10] | [11] | [12] | [13] | [14] | [15] | [17] | [18] | [19]

CC(O)CC(C)O (stereo unspecified)
inactive: [1] | [2] | [3] | [20] | [5] | [6] | [7] | [8] | [9] | [10] | [11] | [12] | [14] | [15] | [16] | [17] | [18] | [19]

Cc1ccc2nc(-c3ccc(N)cc3)sc2c1S(=O)(=O)O
inactive: [1] | [2] | [3] | [20] | [4] | [5] | [6] | [8] | [9] | [10] | [11] | [12] | [13] | [14] | [15] | [17] | [18] | [19]

O=[N+]([O-])c1cccc(C(F)(F)F)c1
inactive: [1] | [2] | [3] | [4] | [5] | [6] | [7] | [8] | [9] | [10] | [11] | [12] | [13] | [14] | [15] | [16] | [17] | [18] | [19]

Cc1cc(C2(c3cc(C)c(O)cc3C)OS(=O)(=O)c3ccccc32)c(C)cc1O
inactive: [1] | [2] | [3] | [20] | [5] | [6] | [7] | [8] | [9] | [10] | [11] | [12] | [13] | [14] | [15] | [16] | [18] | [19]

Cc1ccc2ccccc2c1[N+](=O)[O-]
inactive: [1] | [2] | [3] | [20] | [4] | [5] | [6] | [8] | [9] | [10] | [11] | [12] | [13] | [14] | [15] | [17] | [18] | [19]

C=Cc1ccc(C=C)cc1
inactive: [1] | [2] | [3] | [20] | [4] | [5] | [6] | [8] | [10] | [11] | [12] | [13] | [14] | [15] | [17] | [18] | [19]

COc1cccc2sc(N)nc12
inactive: [1] | [2] | [3] | [20] | [5] | [6] | [7] | [8] | [9] | [10] | [11] | [12] | [13] | [14] | [15] | [16] | [17] | [18] | [19]

Nc1ccc(Cl)cc1[N+](=O)[O-]
inactive: [1] | [2] | [3] | [20] | [4] | [5] | [6] | [8] | [9] | [10] | [11] | [12] | [14] | [15] | [16] | [17] | [19]

C[C@@H]1CC2(OC3C[C@@]4(C)C5=CC[C@H]6C(C)(C)C(O[C@@H]7OC[C@@H](O)[C@H](O)[C@H]7O)CC[C@@]67C[C@@]57CC[C@]4(C)C31)OC(O)C1(C)OC21 (stereo partly specified)
inactive: [1] | [2] | [3] | [20] | [5] | [6] | [7] | [8] | [9] | [10] | [11] | [12] | [13] | [14] | [15] | [16] | [17] | [18] | [19]

CC(=O)Nc1ccccc1C
inactive: [1] | [2] | [3] | [20] | [5] | [6] | [7] | [8] | [9] | [10] | [11] | [12] | [13] | [14] | [15] | [16] | [17] | [18] | [19]

CCCCCCC=O
inactive: [1] | [2] | [3] | [20] | [5] | [6] | [8] | [9] | [10] | [12] | [13] | [14] | [15] | [16] | [17] | [18] | [19]

O=C1OC(=O)c2c(Br)c(Br)c(Br)c(Br)c21
inactive: [1] | [2] | [3] | [20] | [4] | [5] | [6] | [8] | [9] | [10] | [12] | [13] | [14] | [15] | [16] | [17] | [18] | [19]

CCN(C(=O)N(CC)c1ccccc1)c1ccccc1
inactive: [1] | [2] | [3] | [20] | [4] | [5] | [6] | [8] | [9] | [10] | [11] | [12] | [13] | [14] | [15] | [17] | [18] | [19]

Nc1nc(-c2ccccc2)cs1
inactive: [1] | [2] | [3] | [20] | [5] | [6] | [8] | [9] | [10] | [11] | [12] | [14] | [15] | [17] | [18] | [19]

COC(=O)CCCC(=O)OC
inactive: [1] | [2] | [3] | [20] | [4] | [5] | [6] | [8] | [9] | [10] | [11] | [12] | [14] | [15] | [16] | [17] | [18] | [19]
